Assay outcomes as filed in PubChem BioAssay.
Redox H2O2 prof: compounds producing H2O2 with reducing agent – biochemical, NIH compound library profiling, artefact control for MLSCN library redox annotation, primary screen; DTT-dependent redox cycling H2O2, phenol red/HRP absorbance; 100% = 100 µM peroxide control, 0% = buffer; activation, % at 10 µM; 200,000 tested, 0.03% active; AID 878;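 active = activation of at least 50% relative to the plate's high and low controls in the primary single-dose screen; inactive = activation below 50%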;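 note: compound incubated with DTT at 0.8 mM final as the reducing agent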
S1P3 antag-1: antagonists of human S1P3 receptor; Q99500; CHO S1P3 NFAT-BLA reporter, FRET fluorescence, antagonist mode; inhibition, % at 4.98 µM; 170,000 tested, 0.27% active; AID 485;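 active = inhibition above the plate cutoff, the mean inhibition of test wells on that plate plus 3 SD, cut at about 28% in these data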;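 note: cells challenged with S1P at its EC80 of 0.8 µM; blue over green emission ratio from cleaved BLA substrate after 4 h stimulation; 0% = S1P-stimulated wells and 100% = unstimulated DMSO-only wells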
S1P4 antag: blocks the human S1P4 receptor. O95977. S1P4-expressing cells, antagonist mode, reporter read-out. inhibition, % at 4.98 µM. 220,000 tested, 0.26% active. AID 1510; in the data active = inhibition above about 29%;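 note: 0% = wells stimulated with agonist and 100% = vehicle wells without agonist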
Arbovirus anti: arbovirus infection inhibition; arbovirus infection cell-based antiviral screen; inhibition, % at 10 µM; 200,000 tested, 0.37% active; in the data active = inhibition above about 30%
p97 ATPase inh: inhibitors of human p97 ATPase. P55072. recombinant p97 ATPase, Kinase-Glo ATP luminescence, 3 h. inhibition, % at 8 µM. 220,000 tested, 0.42% active; in the data active = inhibition above about 15%;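 note: 0% = DMSO vehicle and 100% = wells lacking enzyme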
Target sequence (P55072 whole entry, looked up): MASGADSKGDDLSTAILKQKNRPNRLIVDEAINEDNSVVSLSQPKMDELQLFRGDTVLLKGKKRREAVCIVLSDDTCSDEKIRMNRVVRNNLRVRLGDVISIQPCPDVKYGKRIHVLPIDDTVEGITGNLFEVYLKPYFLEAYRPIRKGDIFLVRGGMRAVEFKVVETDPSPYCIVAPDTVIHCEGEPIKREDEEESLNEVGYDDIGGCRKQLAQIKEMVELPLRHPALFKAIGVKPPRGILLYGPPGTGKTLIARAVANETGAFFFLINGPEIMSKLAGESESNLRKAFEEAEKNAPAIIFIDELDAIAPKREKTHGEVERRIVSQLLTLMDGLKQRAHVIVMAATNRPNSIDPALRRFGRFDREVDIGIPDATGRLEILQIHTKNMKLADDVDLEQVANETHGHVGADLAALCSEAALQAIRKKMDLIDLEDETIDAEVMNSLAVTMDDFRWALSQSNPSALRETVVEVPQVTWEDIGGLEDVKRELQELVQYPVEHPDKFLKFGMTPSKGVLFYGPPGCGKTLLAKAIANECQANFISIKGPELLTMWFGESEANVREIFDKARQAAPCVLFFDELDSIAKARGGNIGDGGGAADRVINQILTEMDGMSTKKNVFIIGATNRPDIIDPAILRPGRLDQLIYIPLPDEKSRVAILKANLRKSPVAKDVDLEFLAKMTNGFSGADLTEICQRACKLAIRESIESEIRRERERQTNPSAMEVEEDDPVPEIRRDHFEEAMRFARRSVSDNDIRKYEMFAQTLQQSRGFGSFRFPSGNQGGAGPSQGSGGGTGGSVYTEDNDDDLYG
S1P4 agonist: activates the human S1P4 receptor | O95977 | S1P4-expressing cell line, agonist reporter assay | activation, % at 4.98 µM | 220,000 tested, 0.35% active; in the data active = activation above about 11%;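 note: 0% = DMSO vehicle and 100% = reference agonist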
S1P3 antag-2: confirmation of human S1P3 receptor antagonists; shares compounds with S1P3 antag-1; CHO S1P3 NFAT-BLA reporter, FRET, antagonist mode; inhibition, % at 4.98 µM; 240 tested, 30% active;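 active = inhibition above the hit threshold that was computed for the earlier primary screen, cut at about 30% in these data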;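 note: 0% = S1P-stimulated wells and 100% = unstimulated DMSO-only wells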
The depositor's hits bear a star; x = no result shown. The list is not random: actives were taken first. Their share in the collection is about 1.6%.

SMILES	Redox H2O2 prof	S1P3 antag-1	S1P4 antag	Arbovirus anti	p97 ATPase inh	S1P4 agonist	S1P3 antag-2
COc1cc(/C=C2/C(=O)N(c3ccccc3)N=C2C)ccc1OS(=O)(=O)c1ccccc1	0	0	-6	-3	6	0	x
CC(C)(C)c1nc2scc(-c3ccc(Br)cc3)c2c(=O)o1	0	29*	3	18	7	1	-7
COc1ccc(-n2c(C)nc3sc4c(c3c2=O)CCC4)cc1	0	103*	5	-5	3	-1	-9
Cc1csc(SCCn2c(N3CCN(c4ccccc4)CC3)nc3c2c(=O)[nH]c(=O)n3C)n1	2	-28	-2	8	3	-1	x
CCOc1ccc(C(=O)c2cc([N+](=O)[O-])ccc2N2CCOCC2)cc1	0	33*	23	-16	0	-1	19
S=C(Nc1ccccc1)N1N=C(c2cccs2)CC1c1cccs1 (stereo unspecified)	1	30*	-12	1	1	-2	8
COc1ccccc1-[n+]1c(C)cc(/C=C2\Sc3ccccc3N2C)cc1C	x	57*	-7	x	5	1	39*
CCC(O)C1CCN(C(=O)c2cc(COc3ccc4ncccc4c3)on2)CC1 (stereo unspecified)	-1	33*	2	8	6	-2	8
CC1CC(N(C(=O)c2ccccc2Cl)c2ccccc2)c2ccccc2N1 (stereo unspecified)	-2	x	-17	-1	-3	-2	x
COC(=O)Cc1c(C)[nH]n(-c2cc(Cl)cc(Cl)c2)c1=O	-2	7	15	-2	2	1	x
Cc1ccn2cc(CCNC(=O)COc3ccccc3)nc2c1	x	2	-10	x	4	1	x
Cc1ccc(C(=O)O)cc1NC(=S)NC(=O)c1ccc(-c2ccc(Cl)cc2)o1	x	2	-1	x	-5	0	x
Cc1ccc(SCC(=O)NC(=O)Nc2ccc3c(c2)OCCO3)cc1C	x	-8	-10	-3	0	1	x
COc1ccc(NC(=O)CC2C(=O)N(c3cccc(OC)c3)C(=O)N2Cc2ccco2)cc1 (stereo unspecified)	-2	-7	-6	2	2	0	x
Cc1ccc(/C=N/Nc2ccc(C(=O)O)cc2)s1	0	42*	-30	-3	-2	1	-3
C=CCNC(=S)Nc1ccc(Cl)c(S(=O)(=O)N2CCOCC2)c1	7	70*	-13	11	1	1	-11
Fc1ccc(-c2n[nH]c(=S)c3ccccc23)cc1	0	65*	0	-1	0	1	-14
Cc1ccc2nc(Cl)c(CNCc3ccccc3)cc2c1	0	-37	-7	2	1	1	x
Cc1cccc(-n2c(CCc3ccccc3)nnc2SCC(=O)c2ccccc2)c1	-1	4	-11	-25	-2	2	x
COc1ccc(-c2csc(NC(=O)c3cccs3)c2C(=O)O)cc1OC	-1	4	2	24	9	3	x
CSc1ccccc1C(=O)NCCOc1cccc(C)c1	0	39*	-7	-4	-2	0	-5
O=C(N/N=C/c1ccc(O)cc1)Nc1cccc2nsnc12	-1	31*	-14	11	5	-1	4
CN1CCc2c(n(CC(O)CN3CCN(CCO)CC3)c3ccccc23)C1=O (stereo unspecified)	0	41*	-29	0	1	2	-9
Cc1ccc(NC(=O)C(OC(=O)c2ccc(F)cc2)c2ccccc2)cc1Cl (stereo unspecified)	1	36*	-4	-6	5	-1	55*
CCOc1ccccc1CN1C(=O)c2ccccc2C1C(=O)NCC1CCCO1 (stereo unspecified)	1	-9	-15	5	4	2	x
SMILES	Redox H2O2 prof	S1P3 antag-1	S1P4 antag	Arbovirus anti	p97 ATPase inh	S1P4 agonist	S1P3 antag-2
CCc1c(C)c(C#N)c2nc3ccccc3n2c1NCc1ccccn1	-2	-15	12	-3	5	1	x
c1ccc(-c2csc3ncnc(NCC4COc5ccccc5O4)c23)cc1 (stereo unspecified)	1	37*	-1	-24	-5	0	17
O=C(Nc1ccccc1)C(c1ccccc1)C1CCCC1 (stereo unspecified)	0	52*	-9	16	2	4	48*
Cc1ccc(C(=O)Nc2ncnc3sc4c(c23)CCCCC4)cc1	0	x	7	-7	-6	0	x
CCCCCCCCn1ccc(=N)cc1	x	35*	2	x	-3	0	-6
Cc1ccc(S(=O)(=O)Nc2nc3ccccc3nc2NCc2ccco2)cc1	2	1	0	4	5	1	x
CN1/C(=C\C(=O)c2cccnc2)C(C)(C)c2ccccc21	0	2	-10	-17	1	0	x
CCO[C@H]1OC(C(=O)O)=C[C@@H](C)[C@@H]1CCCO	-1	-1	-5	3	7	0	x
COC(=O)c1ccc(N2CCN(C(=O)c3ccccc3)CC2)c(NC(C)=O)c1	0	40*	-24	-5	-2	1	-11
COc1ccc(-[n+]2c(C)cc(/C=C3\Sc4ccccc4N3C)cc2C)cc1	0	50*	-10	-39	4	-1	30*
CC(=O)Nc1c(S(=O)(=O)c2ccccc2)c2nc3ccccc3nc2n1Cc1ccccc1	0	x	-14	2	-5	4	x
Cc1cccc(Cn2nc(C(C)(C)C)cc2C(=O)Nc2ccc(F)cc2)c1	x	37*	4	x	-1	1	53*
COc1ccc(NC(=S)NC(=O)CC(C)C)c(OC)c1	0	4	-5	-7	-2	-3	x
CC(=O)CCC(=O)OCC(=O)Nc1ccc(SC(F)F)cc1	-2	43*	20	4	-9	-3	-10
Cc1sc2ncnc(NCC3COc4ccccc4O3)c2c1C (stereo unspecified)	0	32*	-16	17	2	-3	33*
O=c1c2c3n(c(=S)nc2[nH]n1-c1ccccc1)CCCCC3	0	x	0	8	-3	-1	x
O=[N+]([O-])c1ccc(C2=NN(c3ccccc3)C(c3ccco3)C2)cc1 (stereo unspecified)	x	34*	12	x	0	0	46*
CCOc1nc(-c2ccc(Cl)cc2)nc2ccccc12	0	39*	-21	-7	1	1	-4
CC(=O)c1sc(N/N=C2\CC3CCC2(C)C3(C)C)nc1C (stereo unspecified)	0	17	12	4	0	-1	x
C(=N\NC1=Nc2cccc3cccc1c23)/c1ccccn1	0	29*	-4	-11	4	1	19
Cc1c(CCOC(=O)c2cc([N+](=O)[O-])cc([N+](=O)[O-])c2)sc[n+]1CC(=O)c1ccc(Br)cc1	4	38*	-3	1	-6	-1	-11
